# Bioassay records from PubChem.
# Most compounds without a hit are left out; they make up all but 8% or so of the library.
# Marburg entry = inhibitors of Marburg virus binding or entry into cells; Marburg virus pseudotype entry/binding inhibition, cell-based; Potency, µM (highest dose often 49.2 µM), inactives show at the highest dose activity change, negative = inhibition, hits mostly inhibitors; 18,000 compounds, 6.5% hits; AID 720532
# LASV entry inh = Lassa virus entry inhibition; Lassa virus pseudotyped entry inhibition, cell-based qHTS; Potency, µM (series often up to 49.2 µM), for inactives: at the highest dose activity change, negative = inhibition, hits mostly inhibitors; 18,000 compounds, 4.1% hits; AID 720533
# * = called active by the depositor; ? = inconclusive; / = not tested or not shown; ! = repeats disagree; [ ] = remark or other dose. The call rests on the fitted dose curve; tested in HEK293 cells. On the % scale 0 is the no-effect control and ±100 the full control effect; potency means the concentration at half of the fitted maximal effect.
SMILES,Marburg entry,LASV entry inh
COc1ccc2cc(CNCc3ccccc3C(F)(F)F)c(N3CCCC(CO)C3)nc2c1 (configuration not stated),1%,-25%
CCOC(=O)c1ccccc1O,13%,?
N#Cc1cccc(-c2ccc3ncnc(NCc4cccnc4)c3c2)c1,5%,6%
OCCCNCc1cc2ccc(F)cc2nc1N1CCN(c2cccc(Cl)c2)CC1,10µM*,?
COc1ccc2c(c1)[C@@]13CCCCC1[C@@H](C2)N(C)CC3 (some centres not stated),8.9µM*,?
COCc1cc(O)c(O)c(O)c1-c1c(COC)cc(O)c(O)c1O,7.9µM*,-14%
Cc1ccc2c(c1)C1(CCN(CCc3nc(-c4ccccc4)oc3C)CC1)OC(=O)N2,?,13µM*
CC(=O)c1ccc(C(=O)N2CCCC(c3nc(SCc4ccccn4)ncc3C)C2)cc1 (configuration not stated),-4%,-7%
CCCCc1c(O)n(-c2ccccc2)[nH]c1=O,-2%,10µM*
COc1ccc2c(c1)OCc1c-2oc2cc(OC)ccc12,54%,4%
CN1CCN(CCCN2c3ccccc3Sc3ccccc32)CC1,14µM*,?
CCOC(=O)Nc1ccc2c(c1)N(C(=O)CN(C)C)c1ccccc1CC2,40µM*,?
C=C(C)C(=O)/C=C/C=C/c1ccccc1,-21%,3%
C[C@@H]1C[C@@H]2[C@H]3CCC4=CC(=O)C=C[C@]4(C)[C@]3(F)[C@@H](O)C[C@@]2(C)[C@@]1(O)C(=O)CO,0%,-3%
C[C@@]12CC3CC(N)(C1)C[C@@](C)(C3)C2,?,1%[17.8 µM]
O=C(c1ccc(Cn2cnnn2)cc1)N1CCOc2ccc(C(O)C3CCCCC3)cc2C1 (configuration not stated),-25%,?
CCc1ncnc2cc(OC)c(OC)cc12,31%,0%
Cc1ccc(NC(=O)c2ccnc(N3CCCC3)c2)cc1-c1ccc(C(=O)NCC2CC2)cc1,45%,/
CC12CCCC(O)(C1)C1CC(C)(C)C1CC2 (configuration not stated),11%,-3%
c1ccc2sc(-c3cc4c(c(OC5CCOC5)c3)OCCN(Cc3cccn3-c3nccs3)C4)nc2c1 (configuration not stated),0.35µM*,-5%
Oc1ccc2c3c1O[C@H]1c4[nH]c5c(c4C[C@@]4(O)[C@@H](C2)N(CC2CC2)CC[C@]314)C[C@@]1(O)[C@H]2Cc3ccc(O)c4c3[C@@]1(CCN2CC1CC1)[C@H]5O4,-19%,8%
CC(C)NC[C@H](O)c1ccc(NS(C)(=O)=O)cc1,11%,-8%
CCCCCCCCCc1ccc(OCCOCCO)cc1,?,11µM*
CN(C)C(=O)c1ccc(-c2nc(N(C)Cc3ccco3)c3ccccc3n2)cc1,7%,-7%
COC(=O)C1(C(=O)OC)CC(CO)C(=O)[C@H]1c1ccccc1 (some centres not stated),0%,5%
SMILES,Marburg entry,LASV entry inh
CSc1ncnc2c1ncn2C1OC(CO)C(O)C1O (configuration not stated),0.5µM*,0.35µM*
CC(C)[C@@]1(NC(=O)[C@@H]2C[C@H]3c4cccc5[nH]cc(c45)C[C@@H]3N(C)C2)O[C@]2(O)[C@H]3CCCN3C(=O)CN2C1=O,?,-12%[17.8 µM]
CCOC(=O)C1=C(C)NC(C)=C(C(=O)OC)[C@@H]1c1cccc([N+](=O)[O-])c1,-21%[17.8 µM],-3%[17.8 µM]
COc1cc(-c2coc3cc(OC)c(OC)c(OC)c3c2=O)cc(OC)c1OC,2%,-11%
CN(C)CCOC(=O)COc1ccc(Cl)cc1,-11%,-3%
CC(=O)c1ccc2c(c1)N(CCCN(C)C)c1ccccc1S2,?,-15%[17.8 µM]
Cc1cc(O)c2c(c1)O[C@@]1(C)CC[C@H]3C(C)(C)CCCC34CO[C@@H]2[C@H]41 (some centres not stated),-19%,?
O=C1C=C2C(=CCOC2O)O1 (configuration not stated),1.1µM*,3.2µM*
C=CCc1ccccc1OCC(O)CNC(C)C (configuration not stated),11µM*,1%
CC1CCC2[C@](C)(CO)C(O)CC[C@]2(C)C12CCC(CO)(CCO)O2 (some centres not stated),4%,4%
CCN(CC)CCOc1ccc2nc(N(C)C)sc2c1,-3%,12%
CC(=O)OC1(c2ccccc2)CCN(CCc2ccccc2)CC1,?,-24%[107 µM]
COc1cc(=O)n2c(c1C(=O)N(C)Cc1nonc1C)CCN(Cc1c(F)cccc1F)CC2,-14%,11µM*
COc1cccc(-c2cc(=O)c3cc(NC(=O)c4ccc(Cl)cc4)ccc3[nH]2)c1,?,1%
Cc1ccc2occ(CN3CCOc4ccc(C(C)(O)COc5ccccc5)cc4C3)c(=O)c2c1 (configuration not stated),-35%,?
CN1CCC(CN2c3ccccc3Sc3ccccc32)C1 (configuration not stated),10µM*,16µM*
CC(C)OC(=O)c1cc2c(OCC(O)CNC(C)(C)C)cccc2[nH]1 (configuration not stated),35µM*,-12%
CNC(=O)C[C@H]1C(=O)N(C2CCCCC2)C[C@@H]1CSC,?,13%
O=C(Cn1cc(COc2cccc([N+](=O)[O-])c2)nn1)c1ccc(O)cc1,20%,/
O=C1CCCC2[C@@H]3CCCN4CCC[C@@H](CN12)C34 (some centres not stated),33%,2%
CC(=O)Nc1ccc(S(=O)(=O)Nc2cc(C)on2)cc1,1%,-13%
CC(C)(C)CC(C)(C)c1ccc(OCOCCOCCO)c(Cc2cc(C(C)(C)CC(C)(C)C)cc(Cc3cc(C(C)(C)CC(C)(C)C)ccc3OCOCCOCCO)c2OCOCCOCCO)c1,33%[17.8 µM],6%[17.8 µM]
CN1CC[C@@]23CCCCC2C1Cc1ccc(O)cc13 (some centres not stated),-14%,9%
CC(O)c1cccc(-c2ccc(CN3C[C@]4(CO)OC(CO)C[C@H]4[S+]3(=O)[O-])cc2)c1 (some centres not stated),14%,-26%
O=C(NCc1ccccc1)c1ccc(NC(=O)C2CCCC2)cc1,17%,-22%
SMILES,Marburg entry,LASV entry inh
COc1c(O)cc2c(=O)oc3c(OC)c(O)cc4c(=O)oc1c2c34,-12%,-1%
O=C(CSc1ncccn1)NCC1Cc2cccc(-c3ncccn3)c2O1 (configuration not stated),141µM*,-5%
C[C@@H]1CCC2[C@@H](C)[C@@H](O)O[C@@H]3O[C@@]4(C)CC[C@@H]1[C@@]23OO4 (some centres not stated),1.3µM*,0.63µM*
CN1CCCC[C@@H]1CCN1c2ccccc2Sc2ccc(S(C)=O)cc21 (some centres not stated),?,0%[17.8 µM]
OC1C=C2CCN3Cc4cc5c(cc4C(C1O)C23)OCO5 (configuration not stated),13µM*,-28%
COC/C=C/C1=CC2=CC(=O)C(C)(OC(=O)c3cnc4ccccc4n3)C(=O)C2=CO1 (configuration not stated),14%,5.6µM*
